From PubChem BioAssay (NCATS)
Inconclusive results are not listed. Active and inactive are the calls of the source. The call rests on the fitted dose curve; in most records, active means well fitted curve in the direction sought with a large enough effect; inconclusive means small, poorly fitted or top-dose-only effect, or another doubt; inactive means no such curve, though single readings can be large; an effect the other way counts as inactive or inconclusive.

Columns and labels:
[1] = qHTS of pediatric cancer cell lines to identify multiple opportunities for drug repurposing: Primary screen for TC32 cells (AID 1347089); further: nearly all actives have a fitted effect of over 60% in size; further: potency means the concentration at half of the fitted maximal effect; on activity change, negative = cytotoxic: on the % scale 0 is the no-effect control and ±100 the full control effect
Method in brief: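 qHTS, TC32, 48 h drug treatment, CellTiter-Glo luminescence as a proxy for metabolically active cells; primary top concentration 46 µM (MIPE 11-pt, NPC 8-pt); confirmatory 11-pt.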

[2] = qHTS of pediatric cancer cell lines to identify multiple opportunities for drug repurposing: Primary screen for U-2 OS cells (AID 1347096);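 further: plate controls were DMSO wells for no effect and bortezomib positive control wells for full effect; nearly all actives have a fitted effect of over 50% in size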
Method in brief: (§1)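 Viability after 48 h compound treatment at 37C, 500-1,000 cells/well, read as ATP luminescence with CellTiter-Glo. Primary screens used 11-point (MIPE, 0.78 nM-46 µM) or 8-point (NPC, 0.59 nM-46 µM) final concentrations; follow-up screens used 11-point dilutions.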

[3] = qHTS of pediatric cancer cell lines to identify multiple opportunities for drug repurposing: Primary screen for LAN-5 cells (AID 1347100);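 further: plate controls were DMSO neutral control for no effect and bortezomib positive control for full effect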
Method in brief: as §1

[4] = qHTS of pediatric cancer cell lines to identify multiple opportunities for drug repurposing: Primary screen for Rh18 cells (AID 1347102); further: nearly all actives have a fitted effect of over 65% in size; further: potency means the concentration at half of the fitted maximal effect; on activity change, negative = cytotoxic: on the % scale 0 is the no-effect control and ±100 the full control effect
Method in brief: as §1

[5] = qHTS of pediatric cancer cell lines to identify multiple opportunities for drug repurposing: Primary screen for OHS-50 cells (AID 1347103); further: nearly all actives have a fitted effect of over 40% in size; further: potency means the concentration at half of the fitted maximal effect;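 on activity change, negative = cytotoxic: plate controls were DMSO neutral control for no effect and bortezomib positive control for full effect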
Method in brief: (§2)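 Cells (500-1,000/well) rested 5 h, then received compounds for 48 h; metabolically active cells were measured by CellTiter-Glo luminescence. Final concentrations spanned up to 46 µM (MIPE, 11-point) or 0.59 nM-46 µM (NPC, 8-point) in primary screens, 11-point in follow-ups.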

[6] = qHTS of pediatric cancer cell lines to identify multiple opportunities for drug repurposing: Primary screen for RD cells (AID 1347104); further: nearly all actives have a fitted effect of over 55% in size; further: potency means the concentration at half of the fitted maximal effect;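 on activity change, negative = cytotoxic: plate controls were DMSO for no effect and bortezomib for full effect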
Method in brief: (§3)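 Luminescence from CellTiter-Glo served as readout of metabolically active cells after 48 h compound exposure. Titrations: MIPE 11-point, from 0.78 nM; NPC 8-point, from 0.59 nM (final). Concentration-response curves came straight from the primary screen.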

[7] = qHTS of pediatric cancer cell lines to identify multiple opportunities for drug repurposing: Primary screen for control Hh wild type fibroblast cells (AID 1347106);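 further: series mostly up to about 46 µM; on the % scale 0 is the no-effect control and ±100 the full control effect; a drop in luminescence marks cytotoxicity and a rise apparent proliferation; nearly all actives have a fitted effect of over 55% in size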
Method in brief: as §1

[8] = qHTS of pediatric cancer cell lines to identify multiple opportunities for drug repurposing: Primary screen for A673 cells (AID 1347092); further: nearly all actives have a fitted effect of over 45% in size; further: potency means the concentration at half of the fitted maximal effect; on activity change, negative = cytotoxic: on the % scale 0 is the no-effect control and ±100 the full control effect
Method in brief: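 Luminescence from CellTiter-Glo, taken after 15 min at room temperature, served as the proxy for metabolically active cells following 48 h treatment. Both potency and efficacy were taken from curves fitted to the titration data.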

[9] = qHTS of pediatric cancer cell lines to identify multiple opportunities for drug repurposing: Primary screen for BT-37 cells (AID 1347094); further: potency means the concentration at half of the fitted maximal effect;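 on activity change, negative = cytotoxic: series mostly up to about 57 µM; plate controls were DMSO for no effect and bortezomib for full effect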
Method in brief: as §3

[10] = qHTS of pediatric cancer cell lines to identify multiple opportunities for drug repurposing: Primary screen for NB-EBc1 cells (AID 1347095); further: potency means the concentration at half of the fitted maximal effect;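 on activity change, negative = cytotoxic: plate controls were DMSO neutral control for no effect and bortezomib for full effect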
Method in brief: as §3

[11] = qHTS of pediatric cancer cell lines to identify multiple opportunities for drug repurposing: Primary screen for SK-N-SH cells (AID 1347098); further: nearly all actives have a fitted effect of over 65% in size; further: potency means the concentration at half of the fitted maximal effect;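 on activity change, negative = cytotoxic: DMSO served as neutral control and bortezomib at 2.3 µM as positive control; on the % scale 0 is the no-effect control and ±100 the full control effect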
Method in brief: as §2

[12] = qHTS of pediatric cancer cell lines to identify multiple opportunities for drug repurposing: Primary screen for SK-N-MC cells (AID 1347093); further: potency means the concentration at half of the fitted maximal effect;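 on activity change, negative = cytotoxic: series mostly up to about 46 µM; plate controls were DMSO neutral control for no effect and bortezomib for full effect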
Method in brief: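 Metabolically active cells were quantified by ATP-dependent luminescence (CellTiter-Glo, 15 min at room temperature) following 48 h treatment. Cells had been plated at 500-1,000 per well and settled for 5 h beforehand.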

[13] = qHTS of pediatric cancer cell lines to identify multiple opportunities for drug repurposing: Primary screen for NB1643 cells (AID 1347099); further: nearly all actives have a fitted effect of over 50% in size; further: potency means the concentration at half of the fitted maximal effect;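 on activity change, negative = cytotoxic: plate controls were DMSO neutral control for no effect and bortezomib positive control for full effect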
Method in brief: as §3

[14] = qHTS of pediatric cancer cell lines to identify multiple opportunities for drug repurposing: Primary screen for DAOY cells (AID 1347090); further: nearly all actives have a fitted effect of over 55% in size;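 on activity change, negative = cytotoxic: series mostly up to about 46 µM; plate controls were DMSO for no effect and bortezomib for full effect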
Method in brief: (§4)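 Viability measured as metabolically active cells via CellTiter-Glo luminescence following 48 hours of compound exposure, 11-point dilutions in confirmatory testing. 500-1,000 cells/well plated 5 hours before dosing; controls were DMSO and 2.3 µM bortezomib.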

[15] = qHTS of pediatric cancer cell lines to identify multiple opportunities for drug repurposing: Primary screen for Saos-2 cells (AID 1347097); further: nearly all actives have a fitted effect of over 40% in size; further: potency means the concentration at half of the fitted maximal effect
Method in brief: as §3

[16] = qHTS of pediatric cancer cell lines to identify multiple opportunities for drug repurposing: Primary screen for BT-12 cells (AID 1347101); further: nearly all actives have a fitted effect of over 25% in size; further: potency means the concentration at half of the fitted maximal effect;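 on activity change, negative = cytotoxic: plate controls were DMSO for no effect and bortezomib positive control for full effect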
Method in brief: as §2

[17] = qHTS of pediatric cancer cell lines to identify multiple opportunities for drug repurposing: Primary screen for MG 63 (6-TG R) cells (AID 1347105); further: nearly all actives have a fitted effect of over 50% in size
Method in brief: as §3

[18] = qHTS of pediatric cancer cell lines to identify multiple opportunities for drug repurposing: Primary screen for SJ-GBM2 cells (AID 1347091);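 further: plate controls were DMSO neutral control for no effect and bortezomib for full effect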
Method in brief: as §4

O=C1Nc2ccc(Cl)cc2[C@@](C#CC2CC2)(C(F)(F)F)O1
active: Potency [5] 27.6 µM
inactive: Potency [1] | Potency [2] | Potency [3] | Potency [4] | Potency [6] | outcome [7]

CCN(CC)CCCC(C)Nc1c2ccc(Cl)cc2nc2ccc(OC)cc12 (stereo not given)
inactive: Potency [1] | Potency [2] | outcome [7]
active: Potency [8] 21.1 µM | Potency [9] 27.6 µM | Potency [10] 15 µM | Potency [11] 5.45 µM | Potency [5] 17.4 µM | Potency [6] 23.7 µM

C[C@]12CC[C@@H]3c4ccc(O)cc4CC[C@H]3[C@@H]1CC[C@@H]2OC(=O)CCC1CCCC1
inactive: Potency [1] | Potency [8] | Potency [12] | Potency [11] | Potency [13] | Potency [4] | outcome [7]
active: Potency [5] 27.6 µM

O=C(O)CC(O)C(=O)O (stereo not given)
inactive: Potency [1] | Potency [14] | Potency [8] | Potency [9] | Potency [10] | Potency [2] | Potency [15] | Potency [11] | Potency [13] | Potency [16] | Potency [5] | Potency [6] | Potency [17] | outcome [7]

COc1ccc2cc1Oc1cc3c(cc1OC)CC[N+](C)(C)[C@H]3Cc1ccc(cc1)Oc1c(OC)c(OC)cc3c1[C@@H](C2)[N+](C)(C)CC3
inactive: Potency [1] | Potency [14] | Potency [8] | Potency [9] | Potency [10] | Potency [2] | Potency [15] | Potency [11] | Potency [13] | Potency [3] | Potency [16] | Potency [4] | Potency [5] | Potency [6] | Potency [17] | outcome [7]

CC[N+](CC)(CC)CCOc1ccc(/C=C/c2ccccc2)cc1
active: Potency [1] 21 µM | Potency [8] 2.66 µM | Potency [12] 5.96 µM | Potency [9] 15.5 µM | Potency [15] 23.7 µM | Potency [13] 13.3 µM | Potency [16] 3.47 µM | Potency [4] 7.5 µM | Potency [5] 3.47 µM | Potency [6] 15 µM
inactive: Potency [2]

CO/N=C(\C(=O)N[C@@H]1C(=O)N2C(C(=O)O)=C(CSc3nc(=O)c(O)nn3C)CS[C@H]12)c1csc(N)n1
inactive: Potency [1] | Potency [14] | Potency [8] | Potency [9] | Potency [10] | Potency [2] | Potency [15] | Potency [11] | Potency [13] | Potency [16] | Potency [5] | Potency [6] | Potency [17] | outcome [7]

CN(C)CCCO[C@@H]1[C@H]2OC(C)(C)O[C@H]2O[C@@H]1C(O)CO (stereo not given in full)
inactive: Potency [1] | Potency [14] | Potency [8] | Potency [9] | Potency [10] | Potency [2] | Potency [15] | Potency [11] | Potency [13] | Potency [16] | Potency [5] | Potency [6] | Potency [17] | outcome [7]

CN(C)CCCN1c2ccccc2Sc2ccc(Cl)cc21
inactive: Potency [2] | outcome [7]
active: Potency [8] 21.1 µM | Potency [11] 6.12 µM | Potency [5] 27.6 µM

CSc1ccc2c(c1)C(N1CCN(C)CC1)Cc1ccccc1S2 (stereo not given)
active: Potency [11] 27.3 µM | Potency [5] 27.6 µM
inactive: Potency [14] | Potency [10] | Potency [2] | Potency [13] | outcome [7]

CC(O)COc1ccccc1 (stereo not given)
inactive: Potency [1] | Potency [18] | Potency [8] | Potency [10] | Potency [2] | Potency [11] | Potency [3] | Potency [16] | Potency [5] | Potency [17] | outcome [7]

O=C(O)Cc1sc(-c2ccccc2)nc1-c1ccc(Cl)cc1
inactive: Potency [1] | Potency [18] | Potency [8] | Potency [9] | Potency [10] | Potency [2] | Potency [15] | Potency [11] | Potency [3] | Potency [16] | Potency [4] | Potency [5] | Potency [6] | Potency [17] | outcome [7]

CC(=O)O[C@@]12CO[C@@H]1C[C@H](O)[C@@]1(C)C(=O)[C@H](O)C3=C(C)[C@@H](OC(=O)[C@H](O)[C@@H](NC(=O)OC(C)(C)C)c4ccccc4)C[C@@](O)([C@@H](OC(=O)c4ccccc4)[C@H]21)C3(C)C
active: Potency [1] 0.0026 µM | Potency [8] 0.001 µM | Potency [12] 0.001 µM | Potency [5] 0.0031 µM
inactive: Potency [2] | Potency [4] | outcome [7]

Cc1cc(C(C#N)c2ccc(Cl)cc2)c(Cl)cc1NC(=O)c1cc(I)cc(I)c1O (stereo not given)
inactive: Potency [1] | outcome [7]
active: Potency [15] 26.6 µM | Potency [5] 30.9 µM

CSc1ccc2c(c1)N(CCC1CCCCN1C)c1ccccc1S2 (stereo not given)
inactive: Potency [10] | outcome [7]
active: Potency [14] 16.8 µM | Potency [8] 21.1 µM | Potency [9] 24.6 µM | Potency [15] 23.7 µM | Potency [16] 24.6 µM | Potency [4] 16.8 µM | Potency [5] 17.4 µM | Potency [6] 26.6 µM

CCN(CC)CCSC(=O)C(c1ccccc1)c1ccccc1
active: Potency [8] 21.1 µM | Potency [10] 23.7 µM | Potency [13] 23.7 µM
inactive: Potency [1] | Potency [14] | Potency [9] | Potency [2] | Potency [15] | Potency [11] | Potency [16] | Potency [6] | Potency [17] | outcome [7]

CCCCOC(=O)c1ccc(O)cc1
inactive: Potency [1] | Potency [14] | Potency [12] | Potency [9] | Potency [10] | Potency [2] | Potency [11] | Potency [13] | Potency [3] | Potency [4] | Potency [6] | Potency [17] | outcome [7]

Cc1ccc2nc(N)[nH]c(=O)c2c1Sc1ccncc1
inactive: Potency [2] | Potency [11] | Potency [13] | Potency [4] | outcome [7]
active: Potency [1] 8.36 µM | Potency [12] 0.944 µM | Potency [15] 13.3 µM

O=c1[nH]c(=O)c2[nH]c(=O)[nH]c2[nH]1
inactive: activity change, negative = cytotoxic [1] -9.56% [at 9.17 µM] | activity change, negative = cytotoxic [14] -3.8% [at 9.22 µM] | activity change, negative = cytotoxic [8] -14.8% [at 9.22 µM] | activity change, negative = cytotoxic [9] 0.299% [at 11.5 µM] | activity change, negative = cytotoxic [10] -4.54% [at 9.22 µM] | activity change, negative = cytotoxic [2] -0.365% [at 9.22 µM] | activity change, negative = cytotoxic [11] 13.8% [at 11.4 µM] | activity change, negative = cytotoxic [13] -5.19% [at 9.22 µM] | activity change, negative = cytotoxic [3] 19.2% [at 9.22 µM] | activity change, negative = cytotoxic [16] 3.54% [at 11.5 µM] | activity change, negative = cytotoxic [4] 4.04% [at 9.22 µM] | activity change, negative = cytotoxic [5] -8.33% [at 11.5 µM] | activity change, negative = cytotoxic [6] 1.57% [at 9.22 µM] | activity change, negative = cytotoxic [17] -26.1% [at 9.22 µM] | activity change, negative = cytotoxic [7] 8.6% [at 9.22 µM]

COC(=O)C1=C(C)NC(C)=C(C(=O)OC)C1c1ccccc1[N+](=O)[O-]
active: Potency [11] 21.7 µM
inactive: Potency [1] | Potency [8] | Potency [9] | Potency [2] | Potency [15] | Potency [13] | Potency [16] | Potency [17] | outcome [7]

Oc1cn2c(n1)Nc1ccc(Cl)c(Cl)c1C2
inactive: Potency [1] | Potency [14] | Potency [8] | Potency [9] | Potency [10] | Potency [2] | Potency [15] | Potency [11] | Potency [13] | Potency [3] | Potency [16] | Potency [4] | Potency [5] | Potency [6] | Potency [17] | outcome [7]

CC(C)(O)c1ccccc1CC[C@@H](SCC1(CC(=O)O)CC1)c1cccc(/C=C/c2ccc3ccc(Cl)cc3n2)c1
inactive: Potency [1] | Potency [14] | Potency [8] | Potency [9] | Potency [10] | Potency [2] | Potency [15] | Potency [11] | Potency [13] | Potency [3] | Potency [16] | Potency [4] | Potency [5] | Potency [6] | Potency [17] | outcome [7]

CNCCC(Oc1ccc(C(F)(F)F)cc1)c1ccccc1 (stereo not given)
active: Potency [5] 27.6 µM | Potency [17] 16.8 µM
inactive: Potency [1] | Potency [10] | Potency [2] | Potency [3] | outcome [7]
